“And” between values parts separate entries of the source, which are not always exact repeats. Equal values may be shown once. Hit rate of the full screen: of about 350,000 compounds, about 6,000 (1.7%) were called active. Inconclusive results (about 5%) are left out. No stated cut-off is given here; in the data, active means CPE inhibition above about 20% (passing the limit was not always enough); inconclusive means no clear call, values can overlap the other calls; tested in BHK-21 cells. Only a selection was taken, and actives are over-represented in it overall. Some compounds were tested as several samples or in several runs, with calls that do not always agree.

This assay in a line: inhibitors of DENV2 cytopathic effect, primary screen, cell-based, plate reader, single concentration (AID 651640).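 Further: 0% = median of neutral control wells and 100% = median of positive control wells.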 The note with it: DENV2-infected cells, cytopathic effect rescue, at 9.99 µM, stronger effect = higher value.
As to `C=C[C@H](OC)[C@@H](O)c1ccc(OC)c(O)c1`, the CPE inhibition was -1.37% (inactive).

Consider `C[C@@H](NC(=O)C[C@@H]1CC[C@H]2[C@@H](COC[C@@H](O)CN2C(=O)Nc2cccc(F)c2)O1)c1ccccc1`, for which the CPE inhibition is 4.9% (inactive).

With `CCCN1C[C@H](C)[C@H](OC)CN(C)C(=O)c2cc(NC(=O)C3CCOCC3)ccc2OC[C@@H]1C`, the CPE inhibition is -12% (inactive).

`CN1C[C@H]2[C@@H](c3ccccc31)[C@@H](CO)N2C(=O)Nc1ccccc1`: the CPE inhibition is 58.5% (active).

For the compound `COc1ccccc1-c1cnc2c(c1)C(=O)N([C@H](C)CO)C[C@@H](C)[C@@H](CN(C)CC1CCCC1)O2`, the CPE inhibition was 23.1% (inactive).

As to `Nc1ncnc2c1ncn2[C@@H]1O[C@H](C(=O)N[C@@H](CCc2ccccc2)C(=O)N2CCCN(Cc3cccs3)CC2)[C@@H](O)[C@H]1O`, the CPE inhibition was -8.03% (inactive).

As to `O=C(NCc1ccncc1)c1ccc(NS(=O)(=O)c2cccc([N+](=O)[O-])c2)cc1`, the CPE inhibition was -0.812% (inactive).

In the case of `C[C@@H]1CN([C@@H](C)CO)C(=O)c2cccc(NC(=O)c3ccc(-c4nccs4)cc3)c2O[C@H]1CN(C)Cc1ccc(Cl)c(Cl)c1`, the CPE inhibition is -8.98% (inactive).

On to `C[C@H](CO)N1C[C@H](C)[C@@H](CN(C)C(=O)c2cnccn2)Oc2ncc(Br)cc2C1=O`, for which the CPE inhibition is 17.4% (inactive) and 62.5% (active).

With `COC(=O)C1=C(C)N(Cc2ccc(C(F)(F)F)cc2)C(=NCc2ccccc2)NC1c1ccccc1C(F)(F)F` (stereo not drawn), the CPE inhibition is 16% (inactive).

As to `Cc1noc(C)c1S(=O)(=O)Nc1ccc2c(c1)C(=O)N([C@@H](C)CO)C[C@H](C)[C@H](CN(C)C(=O)Nc1ccc(C(F)(F)F)cc1)O2`, the CPE inhibition was -2.38% (inactive).

In the case of `C[C@@H]1CN([C@@H](C)CO)C(=O)c2cccc(NC(=O)Nc3ccc4c(c3)OCO4)c2O[C@@H]1CN(C)C(=O)Nc1ccc(F)cc1`, the CPE inhibition was 16.1% (inactive).

`Cc1ccc(-c2cc(=O)c3ccc(F)cc3[nH]2)cc1`: the CPE inhibition is 25% (active).

With `O=C(C[C@@H]1CC[C@H]2[C@@H](COC[C@H](O)CN2S(=O)(=O)c2ccc(F)cc2)O1)N[C@H]1CCN(Cc2ccccc2)C1`, the CPE inhibition was 24.2% (active).

Turning to `O=C(NCC1CC1)[C@@H]1[C@@H](CO)[C@@H]2Cn3c(ccc(-c4ccncc4)c3=O)[C@@H]2N1Cc1cocn1`, the CPE inhibition was 6.32% (inactive).

For the compound `Cc1ccc(S(=O)(=O)Nc2ccc3c(c2)C(=O)N([C@@H](C)CO)C[C@@H](C)[C@@H](CN(C)Cc2ccncc2)O3)cc1`, the CPE inhibition is 2.98% (inactive).

For `CCOC(=O)[C@]12CCCC=C1N(Cc1ccc(Cl)cc1Cl)C(=O)[C@H](CC(=O)N1CCCCC1)C2`, the CPE inhibition was 4.66% (inactive).

As for `C/C=C/c1ccc2c(c1)O[C@H](CN(C)C(=O)c1ccc3c(c1)OCO3)[C@@H](C)CN([C@H](C)CO)S2(=O)=O`, the CPE inhibition was 19.1% (inactive).

Take `Cc1ccc(CC2(C)C(=O)Nc3ccc(OC(F)(F)F)cc32)cc1` (stereo not drawn): the CPE inhibition is 6.39% (inactive).

In the case of `COc1ccccc1NC(=O)N(C)C[C@H]1Oc2cc(Br)ccc2S(=O)(=O)N([C@H](C)CO)C[C@@H]1C`, the CPE inhibition was 10.7% (inactive) and 3.12% (inactive).

For `COc1ccc(-c2ccc3c(c2)[C@H]2[C@H](CCN2C(=O)c2ccc4c(c2)OCO4)[C@@H](CO)N3)cc1`, the CPE inhibition was -26.6% (inactive).

Turning to `COc1ccc(C#Cc2cnc3c(c2)C(=O)N([C@H](C)CO)C[C@@H](C)[C@@H](CN(C)C(=O)CN(C)C)O3)cc1`, the CPE inhibition was 33.2% (active).

For the compound `COc1ccc2c(C)c(CCC(=O)NC3CC3)c(=O)oc2c1C`, the CPE inhibition was 63.2% (active).

In the case of `CC1(c2ccc(Cl)cc2)NC(=O)N(CC(=O)c2ccc3c(c2)OCO3)C1=O` (stereo not drawn), the CPE inhibition is 14.3% (inactive).

In the case of `CO[C@H]1CN(C)C(=O)c2ccc(NC(=O)Nc3c(C)noc3C)cc2OC[C@@H](C)NC[C@H]1C`, the CPE inhibition is 1.98% (inactive).

In the case of `COCC(=O)Nc1ccc2c(c1)[C@@H]1C[C@@H](CC(=O)N3CCN(C)CC3)O[C@H](CO)[C@@H]1O2`, the CPE inhibition was 2.6% (inactive).

In the case of `CO[C@@H]1CN(C)C(=O)c2cc(NC(C)=O)ccc2OC[C@H](C)N(C(=O)Cc2ccccn2)C[C@@H]1C`, the CPE inhibition is -0.178% (inactive).

On to `CCC(=O)N1CC2(C1)CN(Cc1cc(F)ccc1F)[C@@H](CO)c1[nH]c3cc(OC)ccc3c12`, for which the CPE inhibition is 47.6% (active).

Take `Cc1ccc(S(=O)(=O)N[C@H]2C=C[C@@H](CC(=O)NCCc3ccncc3)O[C@@H]2CO)cc1`: the CPE inhibition was -2.51% (inactive).

Regarding `COc1ccc2c3c(n(C)c2c1)[C@@H](CO)N(C(=O)c1ccc(F)cc1)CC31CN(C(=O)c2ccc(F)cc2)C1`, the CPE inhibition was 2.03% (inactive).

Take `C[C@H](CO)N1C[C@H](C)[C@H](CN(C)S(C)(=O)=O)Oc2ncc(C3=CCCC3)cc2C1=O`: the CPE inhibition was 32.1% (active).

`C[C@H](CO)N1C[C@H](C)[C@@H](CN(C)C(=O)c2ccncc2)Oc2ncc(-c3ccncc3)cc2C1=O`: the CPE inhibition is 0.501% (inactive).

Take `COCC#Cc1cnc2c(c1)C(=O)N([C@@H](C)CO)C[C@H](C)[C@@H](CN(C)Cc1ccccc1)O2`: the CPE inhibition is 7.93% (inactive).

Regarding `C[C@H]1CCCCO[C@@H](CN(C)S(=O)(=O)c2cccs2)[C@@H](C)CN([C@@H](C)CO)C(=O)c2cc(NS(=O)(=O)c3ccc(Cl)cc3)ccc2O1`, the CPE inhibition is -0.143% (inactive).

As to `O=S(=O)(Nc1ncnc2sccc12)c1cccc(F)c1`, the CPE inhibition was -1.13% (inactive).

Take `CC1C(=O)N(Cc2cn(Cc3ccco3)nn2)CCS(=O)(=O)N1Cc1ccc(-c2cccc(CO)c2)cc1` (stereo not drawn): the CPE inhibition was -5.64% (inactive).

Turning to `COc1ccccc1S(=O)(=O)N[C@@H]1C=C[C@H](CC(=O)NCc2cccc(F)c2)O[C@H]1CO`, the CPE inhibition was 41.8% (active).

On to `O=C(Nc1cc(F)ccc1F)N1CCCCN2[C@H](C1)[C@H](c1ccc(-c3cccnc3)cc1)[C@@H]2CO`, for which the CPE inhibition was -2.73% (inactive).
